Hits are enriched below; roughly 7.4% of the tested compounds scored in any of these assays.
SMN2 splice enh: enhancers of SMN2 splice variant expression; HEK293 SMN2-luciferase splicing reporter, luminescence, 30-36 h; Potency, µM (series often up to 46.1 µM), hits mostly activators; 210,000 tested, 2.8% active; AID 1458; note: nearly all actives have a fitted effect of over 55% in size
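qHTS luciferase splicing reporter: luminescence rises when SMN2 exon 7 is included in transfected HEK293 cells. Compound exposure lasted 30-36 h at 37C, with 4.5 mM final sodium butyrate as control, followed by a ONE-Glo read.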
Rab9 promoter act: activators of Rab9 promoter | AID 485297 | Potency, µM (doses to about 9.22 µM), hits mostly activators | Huh7 Rab9 promoter-luciferase reporter, luminescence, 24 h | 320,000 tested, 2.8% active; note: nearly all actives have a fitted effect of over 60% in size
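Steps: seed 1500 Huh7 Rab9-luc cells per well, rest 2 h at 37 °C; add compound in DMSO; incubate 24 h; add luciferase reagent, 10 min ambient; read luminescence.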
FLuc modulator: firefly luciferase modulation, counter-screen for miR-21 project | Potency, µM (doses to about 57.5 µM), usual class: inhibitors | purified FLuc, Km substrates, luminescence inhibition | P08659 | AID 588342 | 360,000 tested, 6.9% active; note: nearly all actives have a fitted effect of over 55% in size
Target sequence (P08659 whole entry, looked up): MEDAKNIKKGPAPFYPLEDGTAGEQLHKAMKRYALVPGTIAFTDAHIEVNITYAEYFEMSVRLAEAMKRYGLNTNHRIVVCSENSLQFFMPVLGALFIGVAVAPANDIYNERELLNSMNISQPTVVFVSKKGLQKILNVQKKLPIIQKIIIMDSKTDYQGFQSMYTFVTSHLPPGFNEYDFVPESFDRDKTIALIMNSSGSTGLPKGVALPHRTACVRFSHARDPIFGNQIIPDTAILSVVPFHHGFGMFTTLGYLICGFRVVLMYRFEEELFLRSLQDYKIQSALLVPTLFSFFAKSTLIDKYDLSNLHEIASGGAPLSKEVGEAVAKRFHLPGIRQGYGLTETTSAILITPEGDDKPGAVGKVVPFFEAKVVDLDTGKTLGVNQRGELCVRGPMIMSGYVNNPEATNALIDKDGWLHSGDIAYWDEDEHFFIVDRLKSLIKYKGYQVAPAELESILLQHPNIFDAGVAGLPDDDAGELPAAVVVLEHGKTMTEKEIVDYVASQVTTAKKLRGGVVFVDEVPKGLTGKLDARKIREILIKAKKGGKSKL
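Biochemical qHTS of compounds, final roughly 60 µM downward over six points, against 10 nM purified firefly luciferase using Km concentrations of substrates (10 uM D-luciferin, 10 uM ATP) in Tris acetate pH 7.5 buffer; luminescence output.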
NPC1 prom act: activates the NPC1 promoter | AID 485313 | Huh7 NPC1 promoter luciferase reporter, 24 h | 320,000 tested, 2.4% active | Potency, µM (top dose mostly 9.22 µM), hits mostly activators; note: nearly all actives have a fitted effect of over 60% in size
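Stably transfected Huh7 (NPC1 promoter→luciferase), 1500 cells/well in Opti-MEM + 10% FBS, 2 h settle, then compound 24 h at 37 °C. Luminescence after 10 min with Amplite reagent.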
ELG1 genotoxic: induces genotoxicity in HEK293T cells with luciferase-tagged ELG1; 330,000 tested, 1.3% active; HEK293T ELG1-luciferase reporter, luminescence, 16 h; Potency, µM (top dose mostly 46 µM), actives largely listed as activators; AID 504466; note: nearly all actives have a fitted effect of over 60% in size
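Genotoxicity was scored as increased ELG1-luciferase reporter signal, measured by ONE-Glo luminescence (30 min, room temperature). Compound or vehicle exposure of the HEK293T reporter cells lasted 16 hr at 37°C.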
Of the large screens only hits and unclear results are named; the others gave an inactive call. Calls come from the whole dose curve; as a rule, active = well fitted curve in the direction sought with a large enough effect; inconclusive = small, poorly fitted or top-dose-only effect, or another doubt; inactive = no such curve, though single readings can be large; an effect the other way counts as inactive or inconclusive.

O=C(CSc1nnnn1-c1ccccc1)c1ccco1	Rab9 promoter act inconclusive, FLuc modulator 17µM, NPC1 prom act inconclusive, ELG1 genotoxic inconclusive
CCc1cc2c(=O)n(CC(C)C)cnc2s1	SMN2 splice enh 14.1µM, Rab9 promoter act inconclusive, FLuc modulator inconclusive, NPC1 prom act inconclusive
CC(=O)c1cccc(NC(=O)c2ccc3ccccc3c2)c1	Rab9 promoter act 2.82µM, FLuc modulator 1.9µM, NPC1 prom act 3.16µM, ELG1 genotoxic inconclusive (no result: SMN2 splice enh)
O=C(Nc1nc(-c2nc3ccccc3s2)cs1)C1COc2ccccc2O1 (stereo not given)	SMN2 splice enh 25.1µM, FLuc modulator 19µM
COc1ccc(-n2nc(C(=O)NCC(=O)N3CCN(Cc4ccccc4)CC3)c3ccccc3c2=O)cc1OC	FLuc modulator inconclusive (no result: SMN2 splice enh)
Cc1cc(C(=O)N2CCCC(Nc3ccccc3)C2)c2ccc(F)cc2n1 (stereo not given)	none (no result: SMN2 splice enh)
O=C(CN1CCN(c2cccc(C(F)(F)F)c2)CC1)NCc1ccccc1	none (no result: SMN2 splice enh)
Cc1nc(N)sc1C(=O)N/N=C/c1ccc([N+](=O)[O-])cc1	NPC1 prom act inconclusive (no result: SMN2 splice enh)
COc1ccc(Br)cc1C(=O)Nc1ccc(O)cc1	SMN2 splice enh 28µM, FLuc modulator inconclusive
O=C(CSc1ccc([N+](=O)[O-])cn1)Nc1ccc2c(c1)OCCO2	FLuc modulator inconclusive
CC1CCC2(CC1)NC(=O)N(CC(=O)Nc1ccc3c(c1)OCCO3)C2=O (stereo not given)	SMN2 splice enh inconclusive, Rab9 promoter act 3.55µM, FLuc modulator 26.9µM, NPC1 prom act inconclusive, ELG1 genotoxic inconclusive
CC(C)OC(=O)CC(=O)CSc1nc2c(cc1C#N)CCC2	FLuc modulator 19µM
COc1ccc(-c2cc(C(=O)Nc3cccc(Cl)c3)no2)cc1	Rab9 promoter act 1.1µM, FLuc modulator 0.76µM, NPC1 prom act 1µM, ELG1 genotoxic 1.8µM (no result: SMN2 splice enh)
c1ccc2c3c(cc(N4CCOCC4)c2c1)OC1(N2CCOCC2)CCCCC1O3 (stereo not given)	SMN2 splice enh 22.4µM
COc1ccc(N2C(=O)CS(=O)(=O)C23C(=O)N(Cc2c(F)cccc2Cl)c2ccccc23)cc1 (stereo not given)	none (no result: SMN2 splice enh, Rab9 promoter act, NPC1 prom act, ELG1 genotoxic)
CCOc1ccc(-c2cc(C(=O)NCCCn3ccnc3)c3ccccc3n2)cc1	FLuc modulator 6µM
CCOC(=O)Cc1csc(NC(=O)/C=C\c2ccccc2)n1	FLuc modulator 5.4µM
O=C(Nc1nc(-c2ccccc2)ns1)c1ccncc1	FLuc modulator 11µM (no result: SMN2 splice enh)
CCOc1cc(/C=N/Nc2ccc(C(=O)O)cc2)ccc1OC(=O)c1ccccc1C	Rab9 promoter act 3.98µM, FLuc modulator inconclusive, NPC1 prom act 1.41µM (no result: SMN2 splice enh)
Cc1nn(C)cc1C(C)NC(=O)c1cc(COc2c(F)cccc2F)on1 (stereo not given)	none (no result: SMN2 splice enh)
CCOc1ccc(-c2cn3c(n2)sc2cc(C(=O)NCCCN4CCCCCC4)ccc23)cc1	none (no result: SMN2 splice enh, Rab9 promoter act, NPC1 prom act, ELG1 genotoxic)
Cn1c(SCC(=O)NCc2cccs2)nnc1-c1cccs1	none (no result: Rab9 promoter act, NPC1 prom act, ELG1 genotoxic)
Cc1cc(C)n(-c2nc(NCCCO)c3c4c(sc3n2)CCCC4)n1	FLuc modulator 21.3µM
NS(=O)(=O)c1ccc2nc(NC(=O)Nc3ccccc3F)sc2c1	Rab9 promoter act 0.398µM, FLuc modulator 1.35µM, NPC1 prom act 0.501µM, ELG1 genotoxic 3.26µM (no result: SMN2 splice enh)
COc1ccc(C(=O)/C=C/Nc2cc(C)ccn2)cc1	Rab9 promoter act 0.316µM, FLuc modulator 0.477µM, NPC1 prom act 0.398µM, ELG1 genotoxic inconclusive (no result: SMN2 splice enh)
CCc1cccc(NC(=O)Cn2c(=O)ccc3cc(S(=O)(=O)N4CCC(C)CC4)ccc32)c1	none (no result: SMN2 splice enh, Rab9 promoter act, NPC1 prom act, ELG1 genotoxic)
COc1ccc(C(c2sc3ncnn3c2O)N2CC(C)OC(C)C2)cc1OC (stereo not given)	FLuc modulator 19µM
CCOC(=O)c1ccccc1NC(=O)CCOc1ccccc1	none (no result: Rab9 promoter act, NPC1 prom act, ELG1 genotoxic)
O=C1/C(=C/c2ccc(O)cc2)CCc2ccc([N+](=O)[O-])cc21	none
O=C(O)/C=C\C(=O)NNC(=O)c1cc(-c2ccccc2)n[nH]1	FLuc modulator 10.7µM (no result: SMN2 splice enh)
Cc1ccc(NC(=O)Nc2cc(C)on2)cc1	SMN2 splice enh inconclusive, Rab9 promoter act inconclusive, FLuc modulator 15µM, NPC1 prom act inconclusive
Nc1ccc(-c2nc3ccccc3[nH]2)cc1	SMN2 splice enh 4.47µM, Rab9 promoter act 0.447µM, FLuc modulator 9.53µM, NPC1 prom act 1.58µM, ELG1 genotoxic 2.91µM

Screening results deposited in PubChem BioAssay by National Center for Advancing Translational Sciences (NCATS).
